# Test results taken from the supplement of paper PMC6897291.
# How the values were obtained:
# RIVA [1] = assay: growth inhibition by drug plus 177Lu-lilotomab satetraxetan (1 - RLU/untreated control) (fraction); higher = stronger inhibition; conditions: 177Lu-lilotomab satetraxetan 0.5 ug/ml
# Method in brief: (§1)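 RIVA or U-2932 cells, untreated or pretreated 18 h with a radiolabelled anti-CD37 antibody conjugate (~600 MBq/mg; 0.5 µg/ml RIVA, 1 µg/ml U-2932), were washed and seeded at 3,000 cells/well on plates pre-printed with the Selleck Cambridge Cancer Compound library. Doses were 10/100 nM (RIVA) or 10/1,000 nM (U-2932). RealTime-Glo luminescence was read daily from day 3 after 1 h at 37°C. Growth inhibition is 1 − RLU/mean of 48 untreated no-drug wells per plate.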
# U-2932 [2] = assay: growth inhibition by drug alone (1 - RLU/untreated control) (fraction); higher = stronger inhibition; conditions: 177Lu-lilotomab satetraxetan 0 ug/ml
# Method in brief: as §1
# RIVA [3] = assay: as above; conditions: 177Lu-lilotomab satetraxetan 0 ug/ml
# Method in brief: as §1
# U-2932 [4] = assay: growth inhibition by drug plus 177Lu-lilotomab satetraxetan (1 - RLU/untreated control) (fraction); higher = stronger inhibition; conditions: 177Lu-lilotomab satetraxetan 1 ug/ml
# Method in brief: as §1
SMILES,"growth inhibition by drug plus 177Lu-lilotomab satetraxetan (RIVA [1]; 100 nM, time (day): 5)","growth inhibition by drug plus 177Lu-lilotomab satetraxetan (RIVA [1]; 100 nM, time (day): 6)","growth inhibition by drug alone (U-2932 [2]; 10 nM, time (day): 3)","growth inhibition by drug alone (U-2932 [2]; 10 nM, time (day): 4)","growth inhibition by drug alone (U-2932 [2]; 10 nM, time (day): 5)","growth inhibition by drug alone (U-2932 [2]; 10 nM, time (day): 6)","growth inhibition by drug alone (U-2932 [2]; 1000 nM, time (day): 3)","growth inhibition by drug alone (U-2932 [2]; 1000 nM, time (day): 4)","growth inhibition by drug alone (U-2932 [2]; 1000 nM, time (day): 5)","growth inhibition by drug alone (U-2932 [2]; 1000 nM, time (day): 6)","growth inhibition by drug alone (RIVA [3]; 10 nM, time (day): 3)","growth inhibition by drug alone (RIVA [3]; 10 nM, time (day): 4)","growth inhibition by drug alone (RIVA [3]; 10 nM, time (day): 5)","growth inhibition by drug alone (RIVA [3]; 10 nM, time (day): 6)","growth inhibition by drug alone (RIVA [3]; 100 nM, time (day): 3)","growth inhibition by drug alone (RIVA [3]; 100 nM, time (day): 4)","growth inhibition by drug alone (RIVA [3]; 100 nM, time (day): 5)","growth inhibition by drug alone (RIVA [3]; 100 nM, time (day): 6)","growth inhibition by drug plus 177Lu-lilotomab satetraxetan (U-2932 [4]; 10 nM, time (day): 3)","growth inhibition by drug plus 177Lu-lilotomab satetraxetan (U-2932 [4]; 10 nM, time (day): 4)","growth inhibition by drug plus 177Lu-lilotomab satetraxetan (U-2932 [4]; 10 nM, time (day): 5)","growth inhibition by drug plus 177Lu-lilotomab satetraxetan (U-2932 [4]; 10 nM, time (day): 6)","growth inhibition by drug plus 177Lu-lilotomab satetraxetan (U-2932 [4]; 1000 nM, time (day): 3)","growth inhibition by drug plus 177Lu-lilotomab satetraxetan (U-2932 [4]; 1000 nM, time (day): 4)","growth inhibition by drug plus 177Lu-lilotomab satetraxetan (U-2932 [4]; 1000 nM, time (day): 5)","growth inhibition by drug plus 177Lu-lilotomab satetraxetan (U-2932 [4]; 1000 nM, time (day): 6)","growth inhibition by drug plus 177Lu-lilotomab satetraxetan (RIVA [1]; 10 nM, time (day): 3)","growth inhibition by drug plus 177Lu-lilotomab satetraxetan (RIVA [1]; 10 nM, time (day): 4)","growth inhibition by drug plus 177Lu-lilotomab satetraxetan (RIVA [1]; 10 nM, time (day): 5)","growth inhibition by drug plus 177Lu-lilotomab satetraxetan (RIVA [1]; 10 nM, time (day): 6)","growth inhibition by drug plus 177Lu-lilotomab satetraxetan (RIVA [1]; 100 nM, time (day): 3)","growth inhibition by drug plus 177Lu-lilotomab satetraxetan (RIVA [1]; 100 nM, time (day): 4)"
O=C(O)CCc1ccc(NCc2cccc(Oc3ccccc3)c2)cc1,0.552,0.561,–,–,–,–,–,–,–,–,–,–,–,–,–,–,–,–,–,–,–,–,–,–,–,–,–,–,–,–,–,–
CC(=O)O[C@@]12CO[C@@H]1C[C@H](O)[C@@]1(C)C(=O)[C@H](O)C3=C(C)[C@@H](OC(=O)[C@H](O)[C@@H](NC(=O)OC(C)(C)C)c4ccccc4)C[C@@](O)([C@@H](OC(=O)c4ccccc4)[C@H]21)C3(C)C [Docetaxel (Taxotere)],0.985,0.987,0.953,0.965,0.974,0.978,0.964,0.972,0.977,0.98,0.953,0.967,0.973,0.973,0.949,0.964,0.969,0.971,0.96,0.971,0.977,0.983,0.966,0.977,0.982,0.985,0.968,0.982,0.985,0.988,0.967,0.979
Cc1[nH]c(/C=C2\C(=O)Nc3ccc(S(=O)(=O)N(C)c4cccc(Cl)c4)cc32)c(C)c1C(=O)N1CCN(C)CC1,0.528,0.523,-0.0104,0.00253,-0.0727,-0.198,-0.0486,-0.0391,-0.0232,0.0376,-0.187,-0.174,-0.209,-0.352,-0.317,-0.305,-0.286,-0.342,-0.0184,0.0537,0.0856,0.0845,-0.011,0.0937,0.135,0.249,0.489,0.536,0.543,0.552,0.412,0.518
CC(=O)O[C@H]1C(=O)[C@@]2(C)[C@H]([C@H](OC(=O)c3ccccc3)[C@]3(O)C[C@H](OC(=O)[C@H](O)[C@@H](NC(=O)c4ccccc4)c4ccccc4)C(C)=C1C3(C)C)[C@]1(OC(C)=O)CO[C@@H]1C[C@@H]2O [Paclitaxel (Taxol)],0.984,0.986,0.806,0.808,0.794,0.778,0.955,0.969,0.977,0.983,0.943,0.957,0.965,0.967,0.949,0.962,0.969,0.972,0.818,0.846,0.866,0.883,0.955,0.97,0.979,0.986,0.961,0.977,0.983,0.986,0.968,0.979
COc1ccc(S(=O)(=O)Nc2cccnc2Nc2ccc(O)cc2)cc1,0.51,0.5,0.0231,-0.0101,-0.0159,0.0329,0.889,0.918,0.932,0.948,-0.0856,-0.157,-0.215,-0.37,-0.353,-0.364,-0.406,-0.581,-0.0595,0.0116,0.0522,0.105,0.896,0.923,0.934,0.956,0.454,0.511,0.525,0.533,0.416,0.502
CN(N=O)C(=O)N[C@@H](C=O)[C@@H](O)[C@H](O)[C@H](O)CO [Streptozotocin (Zanosar)],0.481,0.445,-0.0672,-0.049,-0.0365,0.111,-0.124,-0.0755,-0.109,-0.156,-0.263,-0.268,-0.296,-0.472,-0.291,-0.295,-0.308,-0.376,-0.0646,-0.0512,-0.0238,0.118,-0.0995,-0.0176,-0.0119,0.0347,0.377,0.504,0.521,0.516,0.38,0.458
O=C(O)c1ccc(-c2c[nH]c3ncc(-c4ccccc4)cc23)cc1C1CCCC1,0.488,0.51,0.092,0.0154,-0.12,-0.193,-0.0285,-0.0484,-0.0534,0.0115,-0.0813,-0.122,-0.138,-0.797,-0.515,-0.371,-0.364,-0.433,-0.00975,0.0274,-0.00811,0.0111,0.129,0.173,0.227,0.339,0.472,0.539,0.552,0.565,0.343,0.471
COc1ccc(C2=N[C@@H](c3ccc(Cl)cc3)[C@@H](c3ccc(Cl)cc3)N2C(=O)N2CCNC(=O)C2)c(OC(C)C)c1 [Nutlin-3],0.479,0.496,-0.04,-0.0423,-0.094,-0.287,-0.0802,-0.0948,-0.145,-0.237,-0.198,-0.261,-0.371,-0.533,-0.567,-0.492,-0.511,-0.69,-0.0474,0.00784,0.0366,0.0903,-0.00272,-0.0242,0.00355,0.11,0.386,0.472,0.502,0.521,0.328,0.467
OCCn1cc(-c2ccc3c(c2)CC/C3=N\O)c(-c2ccncc2)n1,0.585,0.602,-0.0296,-0.0312,-0.153,-0.152,-0.112,-0.139,-0.146,-0.12,-0.166,-0.13,-0.183,-0.335,-0.39,-0.208,-0.171,-0.236,-0.00182,0.0536,0.0736,0.0788,-0.118,-0.0611,-0.0101,0.0758,0.513,0.569,0.578,0.59,0.436,0.551
O=C(Nc1cccc(Cl)c1)Nc1ncc(CCNc2ncnc3ccsc23)s1,0.511,0.596,0.0932,0.0546,0.111,0.319,0.16,0.209,0.218,0.355,0.0836,0.115,0.215,0.331,0.0102,0.0483,0.135,0.239,0.0766,0.0714,0.202,0.505,0.201,0.317,0.351,0.495,0.463,0.543,0.579,0.666,0.389,0.481
"CC[C@H](CO)Nc1nc(NCc2ccccc2)c2ncn(C(C)C)c2n1 [Roscovitine (Seliciclib, CYC202)]",0.55,0.531,0.0612,0.034,-0.0433,-0.134,-0.0928,-0.0155,-0.074,-0.195,0.0751,0.0434,0.0188,-0.143,-0.0194,-0.0523,-0.0745,-0.157,0.0443,0.0516,0.0573,0.114,-0.105,0.0161,-0.0091,-0.013,0.429,0.539,0.544,0.554,0.49,0.54
CO[C@H]1C[C@@H]2CC[C@@H](C)[C@@](O)(O2)C(=O)C(=O)N2CCCC[C@H]2C(=O)O[C@H]([C@H](C)C[C@@H]2CC[C@@H](O)[C@H](OC)C2)CC(=O)[C@H](C)/C=C(\C)[C@@H](O)[C@@H](OC)C(=O)[C@H](C)C[C@H](C)/C=C/C=C/C=C/1C [Rapamycin (Sirolimus)],0.88,0.878,0.724,0.686,0.609,0.544,0.737,0.722,0.658,0.599,0.777,0.792,0.785,0.748,0.8,0.833,0.827,0.803,0.692,0.666,0.631,0.623,0.703,0.69,0.662,0.657,0.839,0.875,0.88,0.873,0.829,0.867
NC(=O)c1ccc(I)c([N+](=O)[O-])c1 [Iniparib (BSI-201)],0.516,0.523,-0.0132,-0.0395,-0.0441,-0.012,-0.105,-0.0771,-0.0716,-0.0297,-0.235,-0.257,-0.288,-0.389,-0.378,-0.352,-0.395,-0.471,-0.0638,-0.00415,0.0467,0.129,-0.0685,-0.00507,0.0384,0.191,0.437,0.491,0.504,0.513,0.436,0.495
CN[C@@H](C)C(=O)N[C@H]1CN(C(=O)CC(C)C)CC[C@H]2CC[C@@H](C(=O)NC(c3ccccc3)c3ccccc3)N2C1=O,0.567,0.544,0.0554,0.0151,-0.0459,-0.197,-0.059,-0.0374,-0.0798,-0.0575,0.00534,-0.116,-0.171,-0.417,-0.168,-0.227,-0.25,-0.406,-0.0234,-0.00591,0.0157,0.0545,-0.0193,0.0475,0.055,0.159,0.456,0.56,0.581,0.599,0.456,0.551
